In PubChem BioAssay (NCATS):
Results filed as inconclusive are left out. Entries that show only a call come without a potency. The source made the active and inactive calls. Calls follow the shape of the dose curve; as a rule, active = well fitted curve in the direction sought with a large enough effect; inconclusive = small, poorly fitted or top-dose-only effect, or another doubt; inactive = no such curve, though single readings can be large; an effect the other way counts as inactive or inconclusive.

Key:
[1] = biological target: Aldehyde dehydrogenase, mitochondrial (Homo sapiens) (UniProt P05091); assay: qHTS for Inhibitors of the Aldehyde Dehydrogenase Family (ALDH2) Primary screen (AID 2061308); also: nearly all actives have a fitted effect of over 55% in size
[2] = biological target: Retinaldehyde dehydrogenase 3 (Homo sapiens) (UniProt P47895); assay: qHTS for Inhibitors of the Aldehyde Dehydrogenase Family (ALDH1A3) Primary screen (AID 2061315)

| Structure (SMILES) | Potency [1] | Potency [2] |
| --- | --- | --- |
| COc1cc(OC)cc(-c2nnc3n2N=C(c2ccc(OC)c(OC)c2)CS3)c1 | inactive | inactive |
| CC(C)(C)OC(=O)Cc1nnc(-c2cc3ccccc3[nH]2)s1 | inactive | inactive |
| Cc1cc(C)nc(NC(=S)N2CCN(c3ccc(C(=O)O)cc3)CC2)c1 | inactive | inactive |
| CC(=O)c1ccc(N2CCN(S(=O)(=O)c3ccc4c(c3)CCCC(=O)N4)CC2)cc1 | inactive | inactive |
| Cc1ccccc1S(=O)(=O)N1CCc2cc(-c3nc(NC(=O)Cc4ccc5c(c4)OCO5)sc3C)ccc21 | inactive | inactive |
| c1nc(NCCC2CCCO2)c2cc(-c3ccc4c(c3)OCO4)ccc2n1 (stereo not drawn) | inactive | inactive |
| N#Cc1cccc(-c2noc(-c3ccccc3F)n2)c1 | inactive | inactive |
| Fc1cc(Nc2nc(-c3ccncc3)nc3ccccc23)ccc1-c1ccc(F)c(F)c1F | inactive | inactive |
| COc1ccc(OC)c(Nc2nn3c(=O)c4ccccc4nc3s2)c1 | inactive | inactive |
| C=C(C)C(=O)OC1C(OC(C)=O)/C(C=O)=C\CC/C(CO)=C/C2OC(=O)C(=C)C21 (stereo not drawn) | inactive | inactive |
| NS(=O)(=O)c1ccc(Cc2c(-c3cccc(-c4ccccc4)c3)nn(-c3nc(C(=O)O)cs3)c2C2CC2)cc1 | inactive | inactive |
| CC(C)(C)c1ccc(-c2ccc(=O)n(CC(=O)NCCc3ccccc3)n2)cc1 | inactive | inactive |
| CNc1oc(-c2ccccc2-c2ccccc2)nc1C#N | inactive | inactive |
| Cc1ccc(-c2ccc(=O)n(CC(=O)NCc3ncc[nH]3)n2)cc1 | inactive | inactive |
| O=S1(=O)N=C(Oc2cccc(C(F)(F)F)c2)c2ccccc21 | inactive | inactive |
| O=S(=O)(c1ccc2c(c1)OCCO2)N1CCCN(S(=O)(=O)c2c(F)cccc2F)CC1 | inactive | inactive |
| Cc1ccc(S(=O)(=O)Nc2cc(C(=O)Nc3nc(-c4ccccc4)cs3)ccc2Cl)cc1 | inactive | inactive |
| CC(C)c1cccc(C(C)C)c1NC(=O)Nc1ccc(Sc2ccc([N+](=O)[O-])cc2)cc1 | inactive | inactive |
| Fc1ccc(-c2noc(CCCCSc3nnc(-c4cccc5ccccc45)o3)n2)cc1 | inactive | inactive |
| CCC(C)C(=O)OC1C(C)C2(O)C(C=C(CO)CC3(O)C(=O)C(C)=CC32)C2C(C)(C)C12OC(=O)C(C)C (stereo not drawn) | inactive | inactive |
| Cn1nnnc1Sc1ncnc2scc(-c3cccc(Cl)c3)c12 | inactive | inactive |
| FC(F)(F)c1ccccc1-c1nc2c(c(NCc3ccc(-c4cccnc4)cc3)n1)CCC2 | inactive | inactive |
| CCCn1c(-c2ccc(F)cc2)nc2c(NCCCN(CCO)CCO)nc(C)nc21 | inactive | inactive |
| O=C(O)C1C2C(=O)N(c3ccccc3)C[C@@]23C=C[C@@H]1O3 (stereo partly drawn) | inactive | inactive |
| COC(=O)[C@H](Cc1ccc(O[S+](=O)([O-])c2cccc3cnccc23)cc1)N(C)[S+](=O)([O-])c1ccc2cnccc2c1 | inactive | inactive |
| Clc1ccccc1-c1ccc2ncnc(NCc3cccnc3)c2c1 | inactive | inactive |
| Cn1ccc2cc(S(=O)(=O)N3CCN(S(=O)(=O)c4c(F)cccc4F)CC3)ccc21 | inactive | inactive |

| Structure (SMILES) | Potency [1] | Potency [2] |
| --- | --- | --- |
| O=[S+]([O-])(Nc1ccc(-c2nc3ccccc3[nH]2)cc1)c1ccc2c(c1)CCO2 | inactive | inactive |
| COc1cccc(NC(=O)c2cc(-c3ccc(C)c(C)c3)nc3ccccc23)c1 | inactive | inactive |
| FC(F)(F)c1cccc(N2CCN(C(=S)Nc3ncnc4ccccc34)CC2)c1 | inactive | inactive |
| Cc1ccc(/C=C/C(=O)Nc2cccc([S+](=O)([O-])Nc3ccccc3F)c2)cc1 | inactive | inactive |
| Cc1nc(N2CCOCC2)c2nc(-c3ccccc3)n(CCCN3CCCCC3C)c2n1 (stereo not drawn) | inactive | inactive |
| COc1cccc(-c2nnc3n2N=C(c2ccc(OC)cc2OC)CS3)c1 | inactive | inactive |
| Cc1noc(C)c1-c1ccc2ncnc(NCc3cc(F)cc(F)c3)c2c1 | inactive | inactive |
| Cc1c(P(=S)(c2ccccc2)c2ccccc2)[n+]2ccccc2n1CCCCc1ccccc1 | inactive | inactive |
| Cc1cc(N[S+](=O)([O-])c2cc3c(cc2Cl)NC(=O)CO3)ccc1Br | inactive | inactive |
| CC(=O)Nc1sc2c(c1-c1cccc(N(C)C)c1)CCNC2 | inactive | inactive |
| CC(=O)Nc1cccc(S(=O)(=O)Nc2ccc(C)c(C)c2)c1 | inactive | inactive |
| C=CC1C(OC2OC(CO)C(O)C(O)C2O)OC=C2C(=O)N3C(C(=O)O)Cc4c([nH]c5ccccc45)C3CC21 (stereo not drawn) | inactive | inactive |
| CN(CCc1ccco1)c1ncnc2ccc(-c3ccc4c(c3)OCO4)cc12 | inactive | inactive |
| CCOc1cccc(-c2cc(-c3n[nH]c(=O)n3CC)c3ccccc3n2)c1 | inactive | inactive |
| Cc1ccc(S(=O)(=O)Nc2cnccc2C(=O)Nc2nc(C3CCC3)cs2)cc1 | inactive | inactive |
| Cc1c(P(=S)(c2ccccc2)c2ccccc2)c2ccccc2n1CCc1ccccc1 | inactive | inactive |
| N#Cc1nc(Nc2cc(F)cc(F)c2)c2ncn(CCO)c2n1 | inactive | inactive |
| O=C(Nc1ccc(Cl)cc1)Nc1nnc(-c2ccncc2)s1 | inactive | inactive |
| O=S(=O)(NC1CCCC(NS(=O)(=O)c2c(F)cccc2F)C1)c1ccc2c(c1)OCCO2 (stereo not drawn) | inactive | inactive |
| Cc1cc(C)nc(NC(=S)N2CCN(Cc3c(F)cccc3Cl)CC2)c1 | inactive | inactive |
| CCNc1ncnc2ccc(-c3ccc4c(c3)OCO4)cc12 | inactive | inactive |
| O=C1Nc2ccccc2C1Cc1cc(Cl)c(O)c(Cl)c1 (stereo not drawn) | inactive | inactive |
| Cc1ccc2nsnc2c1S(=O)(=O)Nc1cccc2cccnc12 | inactive | inactive |
| O=C(Nc1cncc(-c2cccnc2)c1)c1cccs1 | inactive | inactive |
| COc1ccccc1-c1nnc2n1N=C(c1ccc(OC(F)F)c(OCC3CC3)c1)CS2 | inactive | inactive |
| CC1(C)C[C@@H]2C[C@@](C)(CN2S(=O)(=O)c2ccc(C(=O)Nc3ccc(Cl)c(S(=O)(=O)N4CCOCC4)c3)cc2)C1 | inactive | inactive |
| Cc1ccc(OCCn2c(CCNC(=O)c3ccc(F)cc3F)nc3ccccc32)cc1 | inactive | inactive |

| Structure (SMILES) | Potency [1] | Potency [2] |
| --- | --- | --- |
| Cc1ccc(OCCn2c(CCNC(=O)COc3ccccc3Br)nc3ccccc32)cc1 | inactive | inactive |
| Cc1cc(C)nc(NC(=S)N2CCN(c3ccc(N4CCCC4)nn3)CC2)c1 | inactive | inactive |
| O=S(=O)(Nc1nccs1)c1ccc(NCc2cccc(Cl)c2Cl)cc1 | inactive | inactive |
| CC1CC1C(=O)Nc1ccc([S+](=O)([O-])Nc2nccs2)cc1 (stereo not drawn) | inactive | inactive |
| Cc1ccc(S(=O)(=O)Nc2ccccc2C(=O)Nc2ccc(-c3ccccc3)nn2)cc1 | inactive | inactive |
| Cc1ccc(NS(=O)(=O)c2cccc(Cl)c2)cc1C | inactive | inactive |
| COc1ccccc1S(=O)(=O)Nc1cnccc1C(=O)Nc1nc(-c2ccccc2)cs1 | inactive | inactive |
| Cc1cccc(CNc2ccnc(-c3ccc(F)cc3F)n2)c1 | inactive | inactive |
| Cc1ccc(NS(=O)(=O)c2cc3c(cc2NC(C)C)NC(=O)CC3)cc1C | inactive | inactive |
| N#Cc1nc(Nc2cccc3ccccc23)nc(NC2CCCC2)n1 | inactive | inactive |
| Cc1ccsc1CNc1ncnc2ccc(-c3c(C)noc3C)cc12 | inactive | inactive |
| COc1ccc(-c2ccc3ncnc(NCc4cccs4)c3c2)cc1 | inactive | inactive |
| Cc1cc(C)n2ncc(C(=O)Nc3ccccc3Sc3ccccc3)c2n1 | inactive | inactive |
| COC(=O)C12C(=O)C(C)=C(O)C1(C)C(C)=CC1C3(CO)CCC(O)C(C)(C)C3CCC12C (stereo not drawn) | inactive | inactive |
| COc1cccc(-c2ccc3ncnc(NCc4cccnc4)c3c2)c1 | inactive | inactive |
| Cc1ccc(CNc2ncc(N3CCCCC3)cn2)cc1 | inactive | inactive |
| O=C1CCc2cc(S(=O)(=O)Nc3ccc(Cl)c(Cl)c3)c(F)cc2N1 | inactive | inactive |
| CC(C)N1CCc2c(-c3nc4ccccc4s3)csc2C1 | inactive | inactive |
| N#CN1CCC(N[S+](=O)([O-])c2cccc(F)c2)CC1 | inactive | inactive |
| Cc1nc(-c2ccccc2)oc1-c1ccc2ncnc(NCCc3cnc[nH]3)c2c1 | inactive | inactive |
| O=C(/C=C/n1cnc(-c2cc(C(F)(F)F)cc(C(F)(F)F)c2)n1)NNc1cnccn1 | inactive | inactive |
| O=[S+]([O-])(c1cc2ccccc2o1)N1CCN([S+](=O)([O-])c2c(F)cccc2F)CC1 | inactive | inactive |
| c1ccc(COc2cccc(-c3nc4ccccc4s3)c2)cc1 | inactive | inactive |
| C=CCNc1oc(C2CCCC2)nc1C#N | inactive | inactive |
| c1nc(NCc2ccc3c(c2)OCO3)c2cc(-c3ccoc3)ccc2n1 | inactive | inactive |
